High-throughput results from PubChem BioAssay.
AmpC inh no detg: AmpC beta-lactamase inhibition without detergent; P00811; AID 485341; 0.52% of 330,000 active; AmpC nitrocefin hydrolysis, absorbance 480 nm, 0.0001% Triton; Potency, µM (titrated, usually from 57.1 µM), hits mostly inhibitors; note: nearly all actives have a fitted effect of over 20% in size
Target sequence (P00811 whole entry, looked up): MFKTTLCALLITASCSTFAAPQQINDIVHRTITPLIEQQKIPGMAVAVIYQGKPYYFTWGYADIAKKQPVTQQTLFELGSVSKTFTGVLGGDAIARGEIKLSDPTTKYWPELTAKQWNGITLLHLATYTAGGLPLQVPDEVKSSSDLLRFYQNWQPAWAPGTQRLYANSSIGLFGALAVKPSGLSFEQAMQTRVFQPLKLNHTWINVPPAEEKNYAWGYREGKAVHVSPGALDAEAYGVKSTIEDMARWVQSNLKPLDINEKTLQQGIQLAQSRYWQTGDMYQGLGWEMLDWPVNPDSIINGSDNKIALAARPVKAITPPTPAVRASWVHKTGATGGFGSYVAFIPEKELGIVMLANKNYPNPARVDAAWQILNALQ
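20 mM phosphate pH 7.0 + 0.01% (detergent screen) or 0.0001% Triton X-100; 5.3 nM AmpC reagent; cpd preinc 15 min RT; nitrocefin (800 uM stock) to start; A480 q20 s × 4 min; Activity was normalised to no-enzyme and no-compound control wells.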
SARS PLP yeast: SARS-CoV PLP inhibition in yeast; S. cerevisiae expressing SARS-CoV PLpro, growth rescue; 0.19% of 330,000 active; AID 485353; Potency, µM (top dose mostly 32.9 µM), hits mostly activators; calls by dose curve; note: nearly all actives have a fitted effect of over 55% in size
AmpC inh detg: inhibitors of E. coli AmpC beta-lactamase with detergent. P00811. AmpC hydrolysis of nitrocefin, absorbance 480 nm, 0.01% Triton. Potency, µM (top dose mostly 114 µM), most hits filed as inhibitors. 0.041% of 370,000 active. AID 485294; note: nearly all actives have a fitted effect of over 25% in size
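AmpC (5.3 nM in the dispensed reagent) in 20 mM phosphate pH 7.0 with 0.01% (detergent screen) or 0.0001% Triton X-100 was preincubated with compounds for 15 min at room temperature. Nitrocefin was then added from an 800 uM solution, and hydrolysis was followed at 480 nm.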
FBPA Giardia inh: Giardia lamblia aldolase inhibition | 0.71% of 290,000 active | Potency, µM (top dose mostly 59.6 µM), actives largely listed as inhibitors | AID 2451 | purified Giardia FBPA; note: nearly all actives have a fitted effect of over 55% in size
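Giardia FBPA (40 nM reagent) was preincubated 10 min at RT with compound (up to 57.5 uM final), then substrate plus GAPDH/TPI/NAD/arsenate coupling system with diaphorase/resazurin was added; resorufin fluorescence (525/598 nm) was read after 20 min.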
Numbers stand for hits; i = inactive; ? = inconclusive; nt = no result given; ! = not confirmed by another sample; [ ] = another dose, or the depositor's remark. This is a sample that favours compounds with a hit; in the whole collection about 1.1% have one here. Unless noted, calls come from the whole dose curve; as a rule, active = well fitted curve in the direction sought with a large enough effect; inconclusive = small, poorly fitted or top-dose-only effect, or another doubt; inactive = no such curve, though single readings can be large; an effect the other way counts as inactive or inconclusive.

SMILES	AmpC inh no detg	SARS PLP yeast	AmpC inh detg	FBPA Giardia inh
COc1cc(/C=C(/C#N)c2nc3ccccc3c(=O)[nH]2)ccc1O	28.2µM	i	i	i
CC(NC(=S)Nc1ccccc1OC(F)F)C(C)(C)C (configuration not stated)	i	11µM	i	i
CNc1ccc(S(=O)(=O)NCC(=O)OCC(=O)Nc2cccc(Cl)c2Cl)cc1[N+](=O)[O-]	25µM	i	i	i
CCCCCCCCCCCCCCCCn1cc[n+](Cc2ccccc2)c1C	nt	nt	nt	i
Cc1[nH][nH]c(=O)c1C(c1ccc(-c2cccc(Cl)c2)o1)c1c(C)[nH][nH]c1=O	i	i	i	5µM
Cc1c(Br)c(O)c(Br)c2sc(=O)oc12	20µM	i	i	?
COc1cccc(-n2nnc(-c3nc(-c4ccccc4F)no3)c2C)c1	nt	nt	i	nt
CC(C)c1ccc(NC(=S)NN2C(C)CCCC2C)cc1 (configuration not stated)	i	?	i	i
COc1ccc(-c2nc3c(c4c2C[C@H](c2ccccc2)OC4)CN(S(=O)(=O)c2ccc4c(c2)OCCN4C)CC3)c(C)c1	nt	nt	nt	i[12.9 µM]
O=C(NC1CCCCCCC1)c1ccc2c(c1)OCO2	i	i	?	i
CCCn1c(CCC(=O)Nc2cc(Cl)c(OC)cc2OC)nc2cccnc21	nt	nt	i	nt
COc1ccc(OC)c(NC(=O)c2oc3c(c2C)-c2nn(Cc4ccc(Cl)cc4)cc2CC3)c1	nt	nt	i	nt
Cc1ccccc1N=Nc1ccc(O)c2ncccc12	i	3.5µM	i	i
CCC(=O)NC(=S)Nc1ccc(NC(=O)c2cccnc2)cc1	i	i	i	i
COc1ccc(/C=N\NC(=O)c2cc(O)c(O)c(O)c2)cc1COc1ccc(C(=O)OCC(C)C)cc1	10µM	i	i	?
O=C(Nc1cccc(Cl)c1)c1ccc2nc(Cc3ccccc3)oc2c1	nt	nt	i	nt
CN=c1scc(C)n1/N=C/c1ccc(O)c(O)c1O	i	i	i	3.15µM
COc1ccc(C(=O)N/N=C/c2ccc(OC(=O)c3cccc4ccccc34)c([N+](=O)[O-])c2)cc1	28µM	i	i	i
CCCCN1CC(c2nc3ccccc3n2CCCCOc2cccc(C)c2C)CC1=O (configuration not stated)	nt	nt	i	nt
Cc1ccc(Cn2c(=O)n(-c3cccc(C(F)(F)F)c3)c(=O)c3c(C)c(C)sc32)c(C)c1	nt	nt	i	nt
CC(=O)Nc1ccc(C(=O)CSc2nnc3cc(C)c4ccccc4n23)cc1	nt	nt	i	nt
CCn1c(CN2CCCCC2)nc2cc(NC(=O)COc3ccc(C(C)(C)C)cc3)ccc21	nt	nt	i	nt
N.N.O=C(O)C1(C(=O)O)CCC1.[Pt]	nt	nt	nt	17.7µM!
CCN(CC)C(=S)SSC(=S)N(CC)CC	?	i	?	18µM!
CCN(Cc1ccccc1)C(=O)Cn1c(=O)n(-c2ccccc2)c(=O)c2c1c1cc(C)ccc1n2C	nt	nt	i	nt
SMILES	AmpC inh no detg	SARS PLP yeast	AmpC inh detg	FBPA Giardia inh
CSc1ccn(CCC(=O)O)c(=O)n1	i	10µM	i	i
Cc1cccc2c3c(ccc12)C1=C(C(=O)C3=O)[C@@H](C)CO1	nt	nt	nt	7.1µM
Cc1ccc(CN2CCN(C(=O)c3ccco3)CC2)cc1	i	i	i	i
CCc1c(C)sc2c1CCN(Cc1ccc(F)cc1)C2c1ccccc1 (configuration not stated)	nt	nt	i	nt
CC(C)C(=O)NC(NC(=S)Nc1cccc2cccnc12)C(Cl)(Cl)Cl (configuration not stated)	10µM	i	i	nt
O=C(OCC1OC(OC(=O)c2cc(O)c(O)c(OC(=O)c3cc(O)c(O)c(O)c3)c2)[C@@H](OC(=O)c2cc(O)c(O)c(OC(=O)c3cc(O)c(O)c(O)c3)c2)C(OC(=O)c2cc(O)c(O)c(OC(=O)c3cc(O)c(O)c(O)c3)c2)C1OC(=O)c1cc(O)c(O)c(OC(=O)c2cc(O)c(O)c(O)c2)c1)c1cc(O)c(O)c(OC(=O)c2cc(O)c(O)c(O)c2)c1 (some centres not stated)	nt	nt	nt	3.54µM
Cc1ccc(C)c(NC(=O)c2cc3ccccn3n2)c1	4.47µM	i	?	i
O=C(c1cccnc1)N1CCN(C/C=C/c2ccccc2)CC1	i	i	i	i
O/C=c1\ccc2cccc3nc(C(F)(F)F)nc1c23	12.6µM	i	i	?
COc1ccc(O)c(N)c1	i	i	?	3.54µM
O=c1oc2ccccc2cc1-c1nc2c(s1)CCc1ccccc1-2	?	i	i	7.9µM
c1ccc2c(Nc3nnc(-c4ccncc4)s3)cccc2c1	10µM	i	i	i
COCCCNc1ncnc2c1c(-c1ccccc1)cn2-c1ccc(C)c(Cl)c1	nt	nt	i	nt
CCOc1ccc(CNc2ccc(N3CCN(Cc4ccccc4)CC3)cc2)cc1	i	i	i	i
Cc1ccc(C)c(N=Cc2cc3c(cc2[N+](=O)[O-])OCO3)c1	i	i	i	3.15µM
CCCC(=O)N1c2nc(-c3ccco3)nn2C2(CCCCC2)[C@@H]2CCCC[C@@H]21	nt	nt	i	nt
